Gal4-VP16 FLuc – counter-screen for ROR gamma inhibitors: Gal4-VP16 reporter; Drosophila S2 Gal4-VP16 UAS-luciferase, luminescence, 20 h; hit rate 3.5% among 310,000; Potency, µM (series often up to 53.6 µM), for inactives: top-dose activity, negative = inhibition, hits mostly inhibitors;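 note: Gal4-VP16 expression switched on by copper sulfate through the metallothionein promoter; % is set by controls: 0 for no effect and ±100 for the full control effect; nearly all actives have a fitted effect of over 50% in size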
RORg inh – inhibitors of mouse ROR gamma transcriptional activity; P51450; Drosophila S2 Gal4-RORgamma UAS-luciferase reporter, 20 h; Potency, µM (highest dose often 53.6 µM), for inactives: at the top dose activity change, negative = inhibition, most hits filed as inhibitors; hit rate 5.4% among 310,000; AID 2551; note: % is set by controls: 0 for no effect and ±100 for the full control effect; nearly all actives have a fitted effect of over 60% in size
Target sequence (P51450 whole entry, looked up, the tested form may be a part): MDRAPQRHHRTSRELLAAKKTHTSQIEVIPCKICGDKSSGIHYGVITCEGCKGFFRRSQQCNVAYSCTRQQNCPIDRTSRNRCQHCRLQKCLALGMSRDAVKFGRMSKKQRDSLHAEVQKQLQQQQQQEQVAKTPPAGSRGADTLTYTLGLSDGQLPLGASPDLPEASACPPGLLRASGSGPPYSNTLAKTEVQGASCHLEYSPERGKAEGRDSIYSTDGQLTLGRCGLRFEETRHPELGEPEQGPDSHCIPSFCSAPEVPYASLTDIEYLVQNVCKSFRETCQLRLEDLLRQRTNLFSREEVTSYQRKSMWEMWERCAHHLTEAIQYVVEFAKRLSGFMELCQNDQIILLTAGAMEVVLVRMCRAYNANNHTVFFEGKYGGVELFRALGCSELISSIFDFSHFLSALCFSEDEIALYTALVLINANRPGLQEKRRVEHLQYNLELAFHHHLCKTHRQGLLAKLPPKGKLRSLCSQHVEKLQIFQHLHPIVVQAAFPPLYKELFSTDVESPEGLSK
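Drosophila Schneider cells stably carrying a metallothionein-driven Gal4 DBD–ROR gamma fusion and a UAS-Photinus luciferase reporter were exposed to compound for 1 hr, then induced with copper sulfate (700 uM final) for 20 hr at ambient temperature before luminescence reading.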
HepG2 tox – counter-screen for TGF-b inhibitors: cytotoxicity in HepG2 cells | HepG2 CAGA-GFP viability, ATP luminescence, 18 h | Potency, µM (series often up to 46.1 µM), for the others: top-dose activity change, negative = cytotoxicity, usual class: cytotoxic | hit rate 0.76% among 410,000
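HepG2 CAGA-GFP cells (1000/well, DMEM with 1% FBS) received compound, then TGF-beta at 500 pg/mL final, and were incubated 18 hours at 37 degrees C. Viability was read by CellTiter-Glo luminescence. Media-only wells were set as complete cell-killing and DMSO as no toxicity.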
ATXN viability – viability counter-screen for ATXN expression inhibitors; S2 cells (HEK-293 line with an ATXN2-luciferase reporter) viability, CellTiter-Fluor protease fluorescence, 24 h; Potency, µM (doses to about 56.7 µM), hits mostly cytotoxic; hit rate 0.49% among 400,000; AID 651635; note: nearly all actives have a fitted effect of over 40% in size
TGFb SMAD3 inh – TGF-b pathway inhibition; Potency, µM (top dose mostly 46.1 µM), without a hit: top-dose activity, negative = inhibition, usual class: inhibitors; HepG2 CAGA-GFP TGF-b/SMAD3 reporter, GFP fluorescence, 18 h; TGF-beta stimulated, 500 pg/mL final; hit rate 1.2% among 410,000; note: % is set by controls: 0 for no effect and ±100 for the full control effect; nearly all actives have a fitted effect of over 65% in size
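TGF-beta reporter screen: HEPG2 CAGA-GFP, 1% FBS, 500 pg/mL TGF-beta final, 18 h; per-cell GFP summed per well; curves fitted and categorized by class.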
ATXN2 expr inh – inhibitors of ATXN2 expression | HEK-293 ATXN2-luciferase reporter, luminescence, 24 h | Potency, µM (top dose mostly 57 µM), inactives show at the highest dose activity change, negative = inhibition, most hits filed as inhibitors | hit rate 0.72% among 360,000; note: % is set by controls: 0 for no effect and ±100 for the full control effect; nearly all actives have a fitted effect of over 55% in size
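qHTS (up to 57 uM final) was run with 24 h compound exposure of reporter cells at 37 °C. Each well was multiplexed: SteadyGlo luminescence measured ATXN2-luciferase expression after a fluorogenic Gly-Phe-AFC viability readout (25 uM final).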
An asterisk follows results filed as active; i = inactive; ? = inconclusive; . = not tested or not shown; ! = not active in a repeat; [ ] = remark or other dose. In the library only some 6.3% were active in any assay of this set; here they are far more common. Calls come from the whole dose curve; as a rule, active = well fitted curve in the direction sought with a large enough effect; inconclusive = small, poorly fitted or top-dose-only effect, or another doubt; inactive = no such curve, though single readings can be large; an effect the other way counts as inactive or inconclusive. Potency is the fitted concentration of half-maximal effect.

SMILES	Gal4-VP16 FLuc	RORg inh	HepG2 tox	ATXN viability	TGFb SMAD3 inh	ATXN2 expr inh
CCOc1ccc(CNC(=O)Cn2nc(C)c3nn(-c4ccc(Cl)cc4)c(C)c3c2=O)cc1	.	.	9%	.	19%	.
COc1cccc(NC(=O)c2sc3nc(C)c(C(=O)Nc4ccc(C)cc4C)c(-c4cccs4)c3c2N)c1	.	.	-2%	.	1%	.
Cc1ccc(N2C(=O)[C@@H]3[C@H](C2=O)[C@H]2C=CC=NN2[C@@H]3C(=O)Nc2ccc(Cl)cc2)cc1	?	10µM*	-57%	i	2%	-10%
Cc1cccc(N(C(=O)C(F)(F)F)C(C(=O)NC2CCCCC2)c2cccs2)c1 (configuration not stated)	?	-18%	-16%	i	-4%	-1%
COc1ccc(CN2CCN(C(=O)CN3C(=O)C4C5C=CC(C5)C4C3=O)CC2)c(OC)c1OC (configuration not stated)	6.3µM*	-28%	-30%	i	-16%	-12%
COc1ccc(C(=O)c2cn(Cc3ccccc3F)c3ccc(F)cc3c2=O)cc1	.	.	-14%	i	?	-21%
CC(=N\NC(=O)c1ccccc1)/C(=N/O)C(=O)Nc1ccccc1	?	5µM*	-38%	i	?	1%
CCCn1nnnc1NC(=O)COc1ccc(Br)cc1	7.1µM*	2.5µM*	-9%	i	12%	-28%
COc1cccc(-n2c(SCC(=O)Nc3nnc(C)s3)nc3c([nH]c4ccccc43)c2=O)c1	.	.	-2%	i	11%	-12%
Cc1[nH]n(-c2cccc3ccccc23)c(=O)c1/C=N/NC(=O)c1cccc([N+](=O)[O-])c1	3.5µM*	2.8µM*	0%	?	6%	20µM*
Cc1cc(N(C)C)ccc1/C=C/c1ccnc2ccccc12	.	.	-2%	.	29%	.
CC1=C(C(=O)N2CCOCC2)CC(CC(=O)NCCCCc2ccccc2)C(=O)N1Cc1ccc(F)cc1 (configuration not stated)	.	.	1%	?	1%	3%
CCCN1C(=O)CC(c2ccco2)Sc2ccccc21 (configuration not stated)	?	16µM*	-20%	i	-8%	31%
Cc1cccc(C(=O)NNC(=O)c2ccccc2O)c1	?	13µM*	-35%	i	?	.
CCCn1c(=S)[nH]c2cc(C(=O)N3CCN(C(=O)OCC)CC3)ccc2c1=O	0%	-44%	-23%	i	?	-9%
COc1ccc(C2(C(=O)Nc3cc(C)on3)CCOCC2)cc1	0%	-16%	-13%	i	9%	-15%
C=CCn1c(-c2cccn(Cc3ccccc3)c2=O)n[nH]c1=S	-29%	11µM*	-47%	i	9%	1%
O=C(O)C1=CO[C@@H](O[C@@H]2O[C@H](CO)[C@H](O)[C@H](O)[C@H]2O)[C@@H]2C(CO)=CC[C@H]12	.	.	.	.	.	2%
N#C/C(=C\c1cccnc1)c1ccc([N+](=O)[O-])cc1	13µM*	?	-3%	?	2%	9%
Oc1ccc(N=Nc2ccccc2)o1	16µM*	?	13µM*	?	?	-19%
OC(c1cccc(Cl)c1)c1ncc(-c2ccc(C(F)(F)F)cc2)[nH]1 (configuration not stated)	.	.	-69%	.	?	?
C[C@H](CO)N1C[C@H](C)[C@@H](CN(C)C(=O)Nc2ccccc2)Oc2c(NC(=O)Nc3ccc(C(F)(F)F)cc3)cccc2C1=O	.	.	-97%	.	16µM*	?
CCCCN(CCCC)C(=S)NC(=O)C(C)(C)C	6.3µM*	3.2µM*	-24%	i	?	-13%
O=C(NC(=S)Nc1ccc(N2CCCCC2)cc1)c1ccco1	20µM*	7.1µM*	-26%	i	-34%	51%
O=C(Cc1c[nH]c2ccccc12)N1CCC(n2c(C3CCCO3)nc3cc(C(F)(F)F)ccc32)CC1 (configuration not stated)	.	.	.	i	.	.
SMILES	Gal4-VP16 FLuc	RORg inh	HepG2 tox	ATXN viability	TGFb SMAD3 inh	ATXN2 expr inh
O=C(Nc1nc2c(Cl)ccc(Cl)c2s1)C1CC1	3%	11%	2%	i	3%	-25%
CC1=NN(C2=NS(=O)(=O)c3ccccc32)C(C)(O)C1 (configuration not stated)	3.5µM*	1.3µM*	-6%	?	0%	-32%
C/C(=N\Nc1ccc(Cl)c(C(=O)O)c1)c1ccccn1	22%	?	-2%	25µM*	12%	-14%
COc1ccc(CN2CCCC(n3cc(C(=O)N4CCCCC4)nn3)C2)c(OC)c1OC (configuration not stated)	.	.	.	i	.	.
Cc1ccc(C(=O)CSc2nccn2-c2ccccc2)cc1	?	10µM*	5%	i	?	30%
COC(=O)CC(=O)CSc1nc2c(cc1C#N)CCC2	18µM*	?	1%	i	4%	2%
CCCCNC(=O)NNc1nc(Cl)cc(C)c1C#N	14µM*	-26%	-12%	.	-1%	-25%
COc1cc([C@H]2c3[nH]c4ccccc4c3C[C@H]3C(=O)N4[C@@H](c5cc(OC)c(OC)c(OC)c5)c5[nH]c6ccccc6c5C[C@H]4C(=O)N23)cc(OC)c1OC	10µM*	?	14µM*	16µM*	?	?
O=c1[nH]c(NCCCO)nc2c1C1(CCCC1)Cc1ccccc1-2	7%	26%	-41%	i	?	-1%
CCCCCCn1c(=O)n2n(c1=O)[C@@H]1CN(S(=O)(=O)c3ccc(C)cc3)C[C@]1(O)[C@@H](OC(=O)NCc1ccccc1F)C2	.	.	7.9µM*	.	13µM*	?
O=C(NCc1ccccc1F)C1CC(=O)N(Cc2ccco2)C1 (configuration not stated)	.	.	6%	i	?	.
CN(C)S(=O)(=O)c1ccc(Nc2nc(C3CC3)nc3c2nnn3Cc2ccccc2Cl)cc1	4µM*	-33%	4%	?	?	?
N#C/C(=C/c1cccnc1)c1ccccc1	5%	-33%	6%	i	-4%	15%
O=[N+]([O-])c1ccc(O/N=[N+](\[O-])N2CCN(c3ccccc3)CC2)c([N+](=O)[O-])c1	.	.	-25%	.	11µM*	.
CC[C@H](C)[C@H](NC(=O)[C@@H](NC(=O)[C@@H](NC(=O)[C@H](CCC(=O)O)NC(=O)[C@H](CCC(=O)O)NC(=O)[C@H](CCC(=O)O)NC(=O)[C@H](C)NC(=O)[C@@H](N)CC(C)C)C(C)C)C(C)C)C(=O)N[C@@H](CCCNC(=N)N)C(=O)N[C@@H](CO)C(=O)N[C@@H](C)C(=O)N[C@@H](CC(N)=O)C(=O)N[C@@H](Cc1ccccc1)C(=O)N[C@H](C(=O)N[C@@H](CC(=O)O)C(=O)N[C@@H](CC(N)=O)C(=O)O)[C@@H](C)O	0%	-11%	.	.	.	.
Cc1nc(/C(N)=N/OC(=O)c2c(-c3ccccc3Cl)noc2C)cs1	-27%	25%	-63%	i	-4%	-32%
CCOC(=O)C1=C(CS(=O)(=O)c2ccccc2)NC(=O)NC1c1ccccc1OC (configuration not stated)	-5%	1%	-6%	i	-3%	2%
Cn1c(NCc2cccnc2)nc2cc(-c3ccc(C(=O)N4CCOCC4)cc3)sc2c1=O	.	.	-4%	i	19%	-1%
O=C(NCc1ccc(F)c(F)c1)c1cccc2c(-c3cccnc3)coc12	.	.	-33%	?	1%	-35%
